Results with a measured potency or affinity are listed apart. Inconclusive results are not listed. Calls of active or inactive are those of the source.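 Rule for the calls: active = signal loss with fitted half-maximal concentration at or below twice the top valid tested dose in every test run; inconclusive = runs disagree, flat 30 to 70% signal loss, or poor fit; inactive = all runs flat, opposite direction, or potency beyond limit.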

The test can be described thus: general mammalian cell viability loss – inhibitor set, cherry-pick, set 2, cytotoxicity control for miR-122 modulator project, dose response (AID 720697).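 Note: 0% = median of neutral control wells and -100% = MG132 positive control wells.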 The following applies: HEK293T viability, CellTiter-Glo luminescence, 48 h; series mostly up to 26 µM; activity change, negative = cytotoxicity: at the top concentration. In general terms: In ATP-based viability assays light output follows the ATP content of the culture.
For `CCC(=O)NC[C@H]1[C@H](c2ccc(C3=CCCC3)cc2)[C@H](CO)N1C(C)=O`, the “activity change, negative = cytotoxicity” value was 14.2% (inactive). Turning to `CCC(=O)N1[C@H](CO)[C@H](c2ccccc2)[C@@H]1CN(C(C)C)S(C)(=O)=O`, the “activity change, negative = cytotoxicity” value is 113% (inactive). Regarding `CC(C)C(=O)Nc1ccc2c(c1)C(=O)N(C)[C@@H]1CC[C@@H](CC(=O)NCC3CC3)O[C@H]1CO2`, the “activity change, negative = cytotoxicity” value was 51.9% (inactive). Consider `CN1C(=O)c2cc(NC(=O)c3cccc(F)c3)ccc2OC[C@H]2O[C@H](CC(=O)N3CCc4ccccc4C3)CC[C@H]21`, for which the “activity change, negative = cytotoxicity” value is 62.5% (inactive).

Take `CNC[C@@H]1Oc2cc(C#CC3CCCCC3)ccc2S(=O)(=O)N([C@@H](C)CO)C[C@@H]1C`: the “activity change, negative = cytotoxicity” value was -99.5% (inactive).

Consider `CC(C)NC(=O)Nc1ccc2c(c1)C(=O)N(C)[C@@H]1CC[C@@H](CC(=O)NCC(F)(F)F)O[C@@H]1CO2`, for which the “activity change, negative = cytotoxicity” value is 38.3% (inactive). Turning to `CCOC(=O)c1nc(C)n(-c2ccc(Cl)cc2Cl)n1`, the “activity change, negative = cytotoxicity” value is 63% (inactive). The result for `CC(C)C(=O)Nc1ccc2c(c1)C(=O)N(C)[C@@H]1CC[C@H](CC(=O)NCc3cccc(F)c3)O[C@H]1CO2` reads 56.6% [at 23.5 µM] (inactive). Consider `C=CCc1ccccc1OCC(O)CN1CCN(CCN2C(=O)c3cccc4cccc(c34)C2=O)CC1` (centres undefined), for which the “activity change, negative = cytotoxicity” value was -23.8% (inactive).

For the compound `CCCNC(=O)Nc1ccc2c(c1)OC[C@@H](C)N(CCC)C[C@H](C)[C@H](OC)CN(C)C2=O`, the “activity change, negative = cytotoxicity” value is 117% (inactive). Consider `Cc1ccc(-c2cnc3c(c2)C(=O)N([C@H](C)CO)C[C@@H](C)[C@H](CN(C)CC2CCCCC2)O3)cc1`, for which the “activity change, negative = cytotoxicity” value was 80.6% (inactive). The result for `CCCNC(=O)N1[C@H](CO)[C@@H](c2ccccc2)[C@H]1CNC(=O)c1ccccc1` reads 70.2% (inactive); that for `COCC(=O)N(C)C[C@H]1Oc2cc(-c3ccccc3F)ccc2S(=O)(=O)N([C@@H](C)CO)C[C@@H]1C`, -29.1% (inactive); that for `CCc1ccccc1NC(=O)CN(C)C(=O)Cn1ncc(Cl)c(Cl)c1=O`, -65.2% [at 6 µM] (inactive).

For the compound `CCNC(=O)C[C@@H]1CC[C@H]2[C@H](COc3ccc(NC(=O)c4ccccc4)cc3C(=O)N2C)O1`, the “activity change, negative = cytotoxicity” value is 92.7% (inactive). The result for `CNC(=O)C[C@@H]1CC[C@@H]2[C@@H](COc3ccc(NC(=O)NC(C)C)cc3C(=O)N2C)O1` reads 32.5% (inactive); that for `COc1cc(-c2nnc(-c3ccco3)o2)ccc1OCc1ccccc1`, -3.44% (inactive). `O=C(Nc1ccccc1F)N1C[C@H]2[C@@H](c3ccccc31)[C@@H](CO)N2C(=O)C1CC1`: the “activity change, negative = cytotoxicity” value is -34.8% (inactive). `Cc1ccc(-c2ccc3c(c2)O[C@H](CN(C)C(=O)CC2CC2)[C@H](C)CN([C@H](C)CO)S3(=O)=O)cc1`: the “activity change, negative = cytotoxicity” value was -0.183% (inactive). As to `C[C@@H]1CN([C@H](C)CO)S(=O)(=O)c2ccc(C3=CCCC3)cc2O[C@@H]1CN(C)C(=O)C1CCOCC1`, the “activity change, negative = cytotoxicity” value was 95.3% (inactive).

As for `COC(=O)C[C@H]1CC[C@@H]2[C@H](COc3ccc(NC(=O)c4cccs4)cc3C(=O)N2C)O1`, the “activity change, negative = cytotoxicity” value is 118% (inactive). Regarding `O=C(NC[C@H]1[C@H](c2ccccc2)[C@H](CO)N1CC1CCCC1)c1ccncc1`, the “activity change, negative = cytotoxicity” value was 91% [at 23.5 µM] (inactive). The result for `N#Cc1cccc(NC(=O)Nc2cccs2)c1` reads 96.1% (inactive); that for `COc1ccccc1C#Cc1ccc2c(c1)O[C@H](CN(C)Cc1cccnc1)[C@H](C)CN([C@@H](C)CO)S2(=O)=O`, 12.4% (inactive). Then `COCC(=O)Nc1ccc2c(c1)C(=O)N(C)[C@H]1CC[C@@H](CC(=O)NCCCN(C)C)O[C@H]1CO2`, with 72.5% (inactive); and `CNC(=O)C[C@@H]1CC[C@H]2[C@@H](COc3ccc(NC(=O)C(C)C)cc3C(=O)N2C)O1`, with 52.1% (inactive); and `CN(C[C@@H]1[C@@H](c2ccccc2)[C@H](CO)N1C(=O)C1CCC1)C(=O)c1ccccn1`, with 195% (inactive). The result for `CCOc1ccc(NC(=S)N(CCCN2CCCC2)Cc2cccn2Cc2ccc(Cl)cc2)cc1` reads 11.3% (inactive). As to `CC1(C)CC(=O)c2cnc(NC(=O)c3ccco3)nc2C1`, the “activity change, negative = cytotoxicity” value was 55.7% (inactive).

Regarding `COc1ccc(-c2cc(C3CCN(c4ccc(C(C)=O)cc4[N+](=O)[O-])CC3)[nH]n2)cc1`, the “activity change, negative = cytotoxicity” value was -54.1% (inactive).

Consider `CCCNC(=O)C[C@@H]1CC[C@@H]2[C@H](COc3ccc(NC(=O)c4cc(F)cc(F)c4)cc3C(=O)N2C)O1`, for which the “activity change, negative = cytotoxicity” value was 61.1% (inactive). Consider `COc1ccc2[nH]c(C(=O)O)c(NS(=O)(=O)c3ccc(Cl)s3)c2c1`, for which the “activity change, negative = cytotoxicity” value was 69.3% (inactive). Consider `O=C(CSc1nc2ccccc2s1)N1CCOCC1`, for which the “activity change, negative = cytotoxicity” value was 56.6% (inactive). Consider `COc1ccc2c(c1)C(C)=CC(C)(C)N2C(=O)CNCc1ccc2c(c1)OCO2`, for which the “activity change, negative = cytotoxicity” value is 92.1% (inactive).

Consider `COc1cccc(C(=O)Nc2ccc3c(c2)C(=O)N(C)[C@@H]2CC[C@@H](CC(=O)NCc4ccc(F)cc4)O[C@@H]2CO3)c1`, for which the “activity change, negative = cytotoxicity” value was 71.3% (inactive). The result for `COCCNC(=O)C[C@@H]1CC[C@@H]2[C@H](COc3ccc(NS(=O)(=O)c4ccc(Cl)cc4)cc3C(=O)N2C)O1` reads 18.8% (inactive). `Cc1onc(-c2ccccc2)c1C(=O)NCc1ccccn1`: the “activity change, negative = cytotoxicity” value was 94.7% (inactive). Then `C/C=C/c1ccc2c(c1)O[C@H](CN(C)C(=O)c1cnccn1)[C@H](C)CN([C@H](C)CO)S2(=O)=O`, with 55.4% (inactive); and `Cc1cc(C)c2c(c1)/C(=C/C(=O)c1ccc(Br)s1)C(=O)N2`, with 18% (inactive).

The values are drawn from PubChem BioAssay AID720697 (Broad Institute, 2013).
